Bioassay records deposited in PubChem by National Center for Advancing Translational Sciences (NCATS).
Shown are actives, neighbours in structure and some others; about 7.1% of the full set was active somewhere.
S2 tox: cell viability loss in ATXN counter-screen. S2 cells (HEK-293 line with an ATXN2-luciferase reporter) viability, CellTiter-Fluor protease fluorescence, 24 h. 400,000 compounds, 0.49% hits. Potency, µM (titrated, usually from 56.7 µM), hits mostly cytotoxic; further: potency means the concentration at half of the fitted maximal effect; nearly all actives have a fitted effect of over 40% in size
IL1B secr inh: inhibitors of inflammasome signaling (IL-1 beta secretion) | THP-1 LPS/ATP IL-1B secretion, AlphaLISA, 16 h; hits give low values | activity change, % at 57.5 µM | 360,000 compounds, 4.7% hits | AID 743279; in the data active means activity change below about -50%; inconclusive means mostly about -30% to -49%; further: on the % scale 0 is the no-effect control and ±100 the full control effect
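THP-1 cells pretreated 1 hr with compounds (up to 57.5 uM final), then stimulated with LPS (250 ng/mL final) plus ATP (1.25 mM final); secreted IL-1B measured by AlphaLISA after 16 hr, decreased signal indicating inhibition.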
PINK1 expr mod: changes PINK1 expression | PINK1 immunofluorescence, high-content cytometry, 24 h | 410,000 compounds, 0.2% hits | Potency, µM (series often up to 76.6 µM), for inactives: at the top dose activation (PINK1 increase), hits mostly activators | AID 624263; active means well fitted activation curve with a large enough effect; inconclusive means small, poorly fitted or top-dose-only effect; cell line not stated here; further: potency means the concentration at half of the fitted maximal effect; % of control where 0% means no effect; nearly all actives have a fitted effect of over 65% in size
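Measures PINK1 amount and localization on or inside mitochondria by immunofluorescence. Stable cells get compounds at 5 concentrations for 24 hours before fixation and staining; CCCP controls included.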
SW480 rerep: induces DNA re-replication in SW480 colon adenocarcinoma cells; SW480 DNA re-replication, Hoechst DNA content imaging, 48 h; 340,000 compounds, 1.8% hits; Potency, µM (top dose mostly 46.1 µM), without a hit: at the highest dose re-replication activation, actives largely listed as activators; further: potency means the concentration at half of the fitted maximal effect; % of control where 0% means no effect; nearly all actives have a fitted effect of over 55% in size
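Treated cells incubate 48 hr (37 C, 5% CO2), are stained 40 min with Hoechst, and nuclear fluorescence is enumerated; a rise in nuclei with high DNA signal marks re-replication.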
MCF10A rereplic: induces DNA re-replication in MCF 10a normal breast cells | 350,000 compounds, 2.9% hits | Potency, µM (series often up to 46.1 µM), without a hit: top-dose activity, positive = re-replication, most hits filed as activators | AID 624296 | MCF 10A DNA re-replication, Hoechst nuclear intensity, 48 h; further: potency means the concentration at half of the fitted maximal effect; % of control where 0% means no effect; nearly all actives have a fitted effect of over 50% in size
ATXN2 expr inh: reduces ATXN2 reporter expression in HEK-293 cells | AID 1745845 | Potency, µM (top dose mostly 57 µM), for the others: top-dose activity change, negative = inhibition, actives largely listed as inhibitors | 360,000 compounds, 0.72% hits | HEK-293 ATXN2-luciferase reporter, luminescence, 24 h; further: potency means the concentration at half of the fitted maximal effect; on the % scale 0 is the no-effect control and ±100 the full control effect; nearly all actives have a fitted effect of over 55% in size
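qHTS (up to 57 uM final) was run with 24 h compound exposure of reporter cells at 37 °C. Each well was multiplexed: SteadyGlo luminescence measured ATXN2-luciferase expression after a fluorogenic Gly-Phe-AFC viability readout (25 uM final).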
* = called active by the depositor; i = inactive; ? = inconclusive; / = not tested or not shown; ! = not active in a repeat; [ ] = another dose, or the depositor's remark. Unless noted, the call rests on the fitted dose curve; in most records, active means well fitted curve in the direction sought with a large enough effect; inconclusive means small, poorly fitted or top-dose-only effect, or another doubt; inactive means no such curve, though single readings can be large; an effect the other way counts as inactive or inconclusive.

SMILES	S2 tox	IL1B secr inh	PINK1 expr mod	SW480 rerep	MCF10A rereplic	ATXN2 expr inh
COc1ccc(-c2csc(Nc3ccc(C)cn3)n2)cc1OC	i	?	3%	10%	-6%	14%
CCn1c(C(=O)Nc2ccccc2C(=O)OC)cc2sc(Cl)cc21	i	/	-1%	/	/	0%
CC(=O)OCC(=O)[C@@]12OC3(CCCC3)O[C@@H]1C[C@H]1[C@@H]3CCC4=CC(=O)C=C[C@]4(C)[C@@]3(F)[C@@H](O)C[C@@]12C	i	0	0%	0.26µM*!	?	-38%
CC(=O)c1c(C)[nH]c(C(=O)Nc2nc(-c3ccc(Cl)cc3)cs2)c1C	i	6	?	-9%	23µM*	?
Cc1ccc(OCCCC(=O)NCc2ccco2)cc1	i	3	3%[38.3 µM]	-3%	0%	-2%
CS(=O)(=O)c1ccccc1-c1nnc(NC(=O)Cc2ccccc2)o1	i	-50*	-1%	5%	-1%	-6%
Nc1c(C(=O)Nc2ccccc2Br)sc2nc(-c3cccs3)ccc12	/	/	17%	/	/	?
O=C(Nc1cccc(Br)c1)c1cccc(OC(=S)N2CCOCC2)c1	?	-67*	-1%	4%	?	?
CCN1CCN(c2ncnc3c2cnn3-c2cc(Cl)ccc2C)CC1	?	/	1%	/	/	-20%
CCOc1ccc(C2=Nn3c(nnc3-c3ccc(OC)cc3)SC2)cc1	i	20	2%	5.8µM*	?	-25%
Cc1csc(NC(=O)Nc2cccc(Cl)c2)n1	i	5	4%	1%	0%	65%
CCOc1cc(/C=N/Nc2nncc(-c3ccccc3)n2)ccc1O	i	37	5%	?	4%	19%
Cc1ccc(-c2csc(NC(=O)c3c(C)noc3C)n2)cc1	i	-18	0%	1.6µM*	?	-3%
COc1ccc(OC)c(C(=O)N2CCc3c(cnc(C)c3CNS(=O)(=O)N(C)C)C2)c1	i	/	-1%	/	/	/
O=C(O)CCCCCN1C(=O)c2ccc(C(=O)O)cc2C1=O	i	16	/	-25%	15µM*	4%
O=c1[nH][nH]c2cc(=O)n(-c3cccc(C(F)(F)F)c3)nc12	i	0	0%	8%	-2%	-7%
Clc1ccc(OCc2cn3cccnc3n2)c2ncccc12	i	-16	2%	-8%	-2%	35%
CC(C)c1onc(C(=O)N2CCCCCC2)c1[N+](=O)[O-]	i	0	-2%	0%	4%	1%
CCOc1ccc2nc(N/C(N)=N/C(=S)Nc3cccc(OC)c3)nc(C)c2c1	?	-55*	10%	?	10%	-10%
CCN(CC)C(=O)[C@H]1C[C@H](CC(=O)NCc2ccco2)C(=O)N2CCc3c([nH]c4cc(-c5ccco5)ccc34)[C@]12C	i	-3	1%	1%	?	-25%
COc1ccc(CC(=O)Nc2nc3ccccc3s2)cc1S(=O)(=O)N1CCOCC1	?	-26	0%	0%	8%	-13%
Oc1ccc(N=Nc2cccc(C(F)(F)F)c2)cc1C=Nc1ccc(N2CCOCC2)cc1	i	42	?	?	5.8µM*	-21%
CCOc1ccccc1CNC(=O)C(CC)n1nc(C)c2c(C)n(-c3ccccc3)nc2c1=O (centres undefined)	i	/	-3%	/	/	-16%
COc1ccc(C(=O)On2c(-c3ccc(Br)cc3)nc3ccccc3c2=O)cc1	?	?	12%	?	9.2µM*	?
CCOC(=O)c1[nH]c(C)c(C(=O)NCc2ccc(F)cc2)c1C	i	/	1%	/	/	-19%
SMILES	S2 tox	IL1B secr inh	PINK1 expr mod	SW480 rerep	MCF10A rereplic	ATXN2 expr inh
O=C(CSc1nc2c(cnn2-c2ccc(F)cc2)c(=O)[nH]1)N1CCOCC1	i	1	-1%	-5%	5%	-5%
Cn1c2ccccc2c2ccc3c(c21)C(=O)C=CC3=O	6µM*	?	-3%	1%	6.5µM*	?
COc1ccc(-c2nc3cc(NC(=O)c4ccc(C)cc4)ccc3o2)cc1Cl	i	/	3%	/	/	-19%
O=C(CN(C(=O)CSc1nnc(COc2ccccc2)o1)c1ccc(F)cc1)NC1CCCC1	i	-26	29%[38.3 µM]	5%	-1%	-2%
COc1ccc(OC)c(CNc2ccc([N+](=O)[O-])cc2C)c1	i	-69*	4%	4%	-9%	-14%
Cc1cccc2cc(C#N)c(SCCN3CCCCC3)nc12	i	-59*	-1%	8.2µM*	?	25µM*
Cc1ccc(C)c(S(=O)(=O)Nc2ccc(O)c3ccccc23)c1	?	-12	1%	-4%	-1%	/
CC(=NNC(=S)N1CCN(C2CCCCCC2)CC1)c1ccccn1	1.2µM*	-98*	-7%	?	16µM*	-82%
CC1(C)OC(=O)C2(Cc3ccc(Br)cc3N3CCCCC32)C(=O)O1 (centres undefined)	/	/	-1%	/	/	/
CCc1ccc(C2C(C(=O)Nc3ccc(Cl)cc3)=C(C)Nc3ncnn32)cc1 (centres undefined)	i	/	-2%	/	/	-1%
COCCN=C1N[C@@H](c2cccc(C(F)(F)F)c2)C(C(=O)OC)=C(C)N1Cc1ccccc1	?	-56*	2%	-2%	1%	?
C/C=C/c1ccc(OCCOc2cccc3cccnc23)c(OC)c1	i	-62*	0%	?	?	27%
CC(NC(=O)/C(=C/c1ccc(OC(F)F)cc1)c1ccccc1)c1ccccc1 (centres undefined)	i	-18	45µM*	19%	?	-11%
CCc1ccccc1NC(=S)/N=C(\N)Nc1nc(C)c2cc(C)ccc2n1	?	-101*	1%	21µM*	?	-35%
CCc1cccc2c(C(=O)CN3C(=O)NC4(CCc5ccccc54)C3=O)c[nH]c12 (centres undefined)	?	-58*	-1%	?	15µM*	?
CC1CCCC(C)N1S(=O)(=O)c1ccc(NC(=O)CNC2CCCC2)cc1 (centres undefined)	i	-8	2%	14%	2%	-6%
Cc1ccc(F)cc1-c1cc2nc(NCCCN(C)C)n(C)c(=O)c2s1	?	-8	-1%	/	/	32µM*
CCN(CC)CCN(Cc1cc2ccc(C)cc2[nH]c1=O)C(=S)Nc1ccccc1C(=O)OC	i	-77*	1%	?	9%	3%[11.3 µM]
COc1cc(C2C3=C(COC3=O)Oc3cc4c(cc32)OCO4)ccc1O (centres undefined)	?	28	11%	1.8µM*	?	-9%
Brc1ccccc1OCCNCc1ccccc1	i	-80*	2%	-79%	8%	6%
NC(=O)c1c(NC(=O)c2noc3c2CCCC3)sc2c1CCCC2	/	/	0%	/	/	/
Cc1cccn2c(=O)c3cc(C(=O)NCCc4ccccc4)c(=N)n(CCCn4ccnc4)c3nc12	i	-28	2%	4%	?	?
CC(=O)Nc1ccc(C(=O)OCC(=O)c2ccc(C)c([N+](=O)[O-])c2)cc1	i	-1	2%	-1%	0%	-5%
